The results in this text go back to PubChem BioAssay (NCI).

Compounds without any hit were thinned out: in the full panel of roughly 83,000, 20% have a hit.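 Values shown are percent growth following 48 h exposure of cells in 96-well plates to a single concentration of compound; below 10 was considered active.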 Calls of active or inactive are those of the source.

In the test the test system is MDA-MB-468 breast. Nature of the test: NCI-60 one-dose screen, 48 h (100 = growth as untreated, 0 = no growth, -100 = all killed). As to conditions: 10 µM unless noted.
`O=C1c2ccc3c4c(ccc(c24)C(=O)N1CCCNCc1ccccc1)C(=O)N(CCCNCc1ccccc1)C3=O`: the growth is -95.5% (active).

On to `O=c1c(-c2ccc3c(c2)OCO3)coc2c(CO)c(O)ccc12`, for which the growth is -14.5% (active). With `COc1cc(-c2nc3ccccc3s2)ccc1NC(=O)COc1ccc(Cl)cc1` the figure was 21.3% (inactive); with `N#CC(=C1C=CC(=NO)C=C1)c1ccccc1`, 13.8% (inactive). On to `O=S(=O)(NCCCNc1nccc(-c2c(-c3ccc(F)c(O)c3)nc3sccn23)n1)c1ccc(F)cc1`, for which the growth was -0.153% (active). With `COc1cc(C2C(C#N)=C(N)Oc3cc4c(cc32)OCO4)cc2c1OCO2` (stereo not given) the figure was -8.15% (active). Consider `CCOC(=O)c1cc2c(n1Cc1ccccc1)-c1oncc1CCC2`, for which the growth is 60.2% (inactive). The value for `c1ccc(-c2nc(N3CCOCC3)c3c4c(sc3n2)CCCCC4)nc1` was 65.7% (inactive). For `O=C(c1ccc(OCCN2CCCCC2)cc1)c1c(-c2ccc(O)cc2)sc2cc(O)ccc12`, the growth is 57.7% (inactive).

As for `CCCCO[C@@H]1C=C2[C@H]3CC(C)(C)C(=O)C[C@]3(C(=O)O[C@@H]3O[C@H](CO[C@@H]4O[C@H](CO)[C@@H](OC5OC(C)C(O)C(O)C5O)[C@H](O)[C@H]4O)[C@@H](O)[C@H](O)[C@H]3O)CC[C@@]2(C)[C@]2(C)CC[C@H]3C(C)(C)C(=O)CC[C@]3(C)[C@@H]12` (stereo not given in full), the growth was 101% (inactive). For the compound `N/C(=N\C(N)=N\c1nc2ccccc2s1)c1ccc(C(F)(F)F)cc1`, the growth is 107% (inactive). For `CC(C)[C@H](CO)Nc1nc(Nc2ccc(C(=O)NCCNS(=O)(=O)c3cccc4c(N(C)C)cccc34)c(Cl)c2)c2ncn(C(C)C)c2n1`, the growth is -14.1% (active). With `C[C@@H]1CC[C@@H]2[C@@H]1[C@H](OC(=O)/C=C/c1ccccc1)[C@]1(c3ccccc3)C[C@@H](OC(=O)CO)[C@@]2(C)O1` the figure was 87.5% (inactive); with `Cc1ccccc1OCC(O)COc1ccccc1C`, 105% (inactive); with `CC(C)[C@H]1c2[nH]c3ccccc3c2C[C@H]2C(=O)N(CCCCCCC(=O)NO)CC(=O)N12`, 64.2% (inactive). `CCN(CC)CCN1C(=O)c2c(c(C)c3c(oc4ccc(OC)cc43)c2C)C1=O`: the growth is 101% (inactive).

Turning to `C#C[C@]1(O)CC[C@H]2[C@@H]3CC=C4c5sc(Nc6cc(Cl)ccn6)nc5CC[C@]4(C)[C@H]3CC[C@@]21C`, the growth was 28.6% (inactive). Take `CCN1CCN(c2nc(C)cc(N(CCCNc3ccnc4cc(Cl)ccc34)Cc3ccco3)n2)CC1`: the growth was 84.2% (inactive). With `CCN(C(=O)N1CCN(c2cc3c(cc2F)c(=O)c(C(=O)O)cn3C2CC2)CC1)c1nc(-c2ccccc2)cs1` the figure was 13% (inactive); with `Cc1ccc2sc3c(NCCCN)nc4ccccc4c3c(=O)c2c1`, -6.52% (active). Take `Clc1ccc2c(c1)NC1(CCSc3ccccc31)n1nccc1-2` (stereo not given): the growth was 106% (inactive). With `COC(=O)[C@]12CCC(C)(C)C[C@H]1C1=CC[C@@H]3[C@@]4(C)C/C(=C/c5cccnc5)C(=O)C(C)(C)[C@@H]4CC[C@@]3(C)[C@]1(C)CC2`, the growth is -22.5% [100 µM] (active). With `CCOC(=O)C1=C(C)NC(=O)NC1c1cc(=O)oc2ccc(C)cc12` (stereo not given) the figure was 106% (inactive). In the case of `Cn1c(=O)c2[nH]c(N/N=C/c3ccccc3Br)nc2n(C)c1=O`, the growth was 115% (inactive). For `COc1ccc(/C=C(\C#N)c2cc(OC)c(OC)c(OC)c2)cc1`, the growth is -10.8% (active). The value for `COc1ccc(/C=N/C2=C(C#N)C(c3ccccc3[N+](=O)[O-])c3ccc4ccccc4c3O2)cc1` (stereo not given) was 104% (inactive); that for `CC(C)CCNCC(C)(C)O` was 112% (inactive). Turning to `C=C(C)[C@@H]1CC[C@]2(C(=O)O)CC[C@]3(C)[C@H](CC[C@@H]4[C@@]5(C)C/C(=C/c6cccc(I)c6)C(=O)C(C)(C)[C@@H]5CC[C@]43C)[C@@H]12`, the growth was 25.6% (inactive). Regarding `CNCc1ccccc1CN(CC(=O)Nc1ccc2c(c1)CC1(C2)C(=O)Nc2ncccc21)C(=O)C(C)(C)C` (stereo not given), the growth is 107% (inactive). On to `COc1cc(CN(CCC(O)N2CCCC2=O)Cc2ccc3c(c2)OCO3)cc(OC)c1OC` (stereo not given), for which the growth is 119% (inactive). The value for `N#C/C(=C\c1ccc(-c2cccc(C(F)(F)F)c2)o1)c1ccccc1` was 23.4% (inactive); that for `COc1cccc(/C=C/C(=O)c2cc3c(N)c(C(=O)Nc4ccccc4C)sc3nc2C)c1` was 16.7% (inactive). As to `Cc1ccc(-c2nc(SCC(=O)Nc3nc(-c4ccc(Cl)cc4)cs3)[nH]c(=O)c2C#N)cc1`, the growth is 117% (inactive). The value for `Cc1ccc(C(=O)Nc2ccc(CN3CCN(C)CC3)c(C(F)(F)F)c2)cc1C#Cc1cnc(N)c2ccc(F)cc12` was -79.2% (active); that for `C#CC[C@@H]1C[C@]2(C)[C@H]3CC[C@@H]4[C@H]5C(C(=C)C)CC[C@]5(C(=O)NCCCCCCCCN)CC[C@@]4(C)[C@]3(C)CC[C@H]2C(C)(C)[C@H]1OC(C)=O` (stereo not given in full) was 105% (inactive); that for `CC1(C)NCCC[C@]2(C)[C@H]3CC[C@@H]4[C@H]5[C@H](C(=O)/C=C/c6ccccn6)CC[C@]5(CO)CC[C@@]4(C)[C@]3(C)CC[C@@H]12` was 5.83% (active). Consider `O=C1Nc2ccccc2/C1=N/N1C(=O)CN(CCCl)C1=O`, for which the growth is 107% (inactive). With `O=C1c2ccccc2C(=O)c2c(NCCN=Cc3ccccc3O)cccc21` the figure was 43.8% (inactive). Take `N#Cc1ccc(-c2ccc(COc3ccc(CC4SC(=O)NC4=O)cc3)cc2)cc1` (stereo not given): the growth was 5.4% (active).

Turning to `Cc1cc(C(C#N)c2ccc(Cl)cc2)c(Cl)cc1NC(=O)c1cc(I)cc(I)c1O` (stereo not given), the growth was 58.9% (inactive).
